A short description of assay [1]: ATG_E_Box_CIS: Attagene CIS-FACTORIAL HepG2 Assay for human Enhancer Box (E-box) (AID 2282936). The settings on record: HepG2 E-box cis-reporter transcription, actives raise or lower the signal. In outline:
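HepG2 cells transiently transfected with multiplexed cis-element reporter units, dosed 24 h; reporter mRNA quantified by RT-PCR, 6-FAM labelling, HpaI digestion and capillary electrophoresis. E-box (USF1) signal fitted bidirectionally vs DMSO.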

A short description of assay [2]: ATG_M_61_CIS: Attagene CIS-FACTORIAL HepG2 Assay for M61 Transcription Factor (Internal Marker) (AID 2282937). As to conditions: HepG2 Attagene CIS-FACTORIAL M61 internal marker reporter; actives raise or lower the signal. In outline:
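Human liver HepG2, transient MRTU transfection (cis promoter elements), 24 h compound. Total RNA → oligo(dT) RT → PCR → FAM label → HpaI → CE. Internal background marker; bidirectional fitting, DMSO = baseline.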

Assay [3] can be described thus: ATG_EGR_CIS: Attagene CIS-FACTORIAL HepG2 Assay for human Early Growth Response 1 (EGR1) (AID 2282938). As to conditions: HepG2 Attagene CIS-FACTORIAL EGR reporter mRNA; actives raise or lower the signal. In outline:
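Transient transfection of human HepG2 with multiple cis-regulated reporter units, chemical exposure 24 h, total RNA isolated. Reverse transcription, PCR, fluorescent labelling and capillary electrophoresis quantify reporter transcripts; activity fitted bidirectionally against DMSO.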

Assay [4] is described as follows: ATG_M_19_CIS: Attagene CIS-FACTORIAL HepG2 Assay for M19 Transcription Factor (Internal Marker) (AID 2282939). The settings on record: HepG2 Attagene CIS-FACTORIAL M19 internal marker reporter; actives raise or lower the signal. A digest of the protocol:
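Readout: fluorescent reporter-transcript fragments by capillary electrophoresis after RT-PCR. Human HepG2 liver cells carried transfected MRTU constructs reporting endogenous transcription-factor activity; exposure 24 h. Gain or loss of signal fitted relative to DMSO.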

A short description of assay [5]: ATG_Ets_CIS: Attagene CIS-FACTORIAL HepG2 Assay for human Erythroblast Transformation Specific (ETS) (AID 2282941). As to conditions: HepG2 ETS cis-reporter transcription, actives raise or lower the signal. A digest of the protocol:
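After transient cis-reporter transfection, HepG2 cells receive test chemical for 24 h. Reporter mRNA levels, measured by RT-PCR and capillary electrophoresis fluorescence, are analysed bidirectionally relative to the DMSO baseline.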

In assay [6] the target is Hepatocyte nuclear factor 3-beta (Homo sapiens) (UniProt Q9Y261). The assay is described as follows: ATG_FoxA2_CIS: Attagene CIS-FACTORIAL HepG2 Assay for human Forkhead box A2 (FOXA2) (AID 2282942). The settings on record: HepG2 cis-reporter transcription factor activity, 24 h; actives raise or lower the signal. A digest of the protocol:
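Transient MRTU transfection of HepG2 liver cells; 24 h treatment; total RNA → oligo(dT) RT → PCR → FAM primer extension → HpaI cut → CE. Bidirectional fit vs DMSO.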

A short description of assay [7]: ATG_FoxO_CIS: Attagene CIS-FACTORIAL HepG2 Assay for human Forkhead box O (FoxO) (AID 2282943). As to conditions: HepG2 Attagene cis-reporter, FoxO element, mRNA; actives raise or lower the signal. In outline:
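Transfected HepG2 reporter cells exposed to test chemical for 24 h; reporter RNA measured by reverse transcription, PCR and fluorescent capillary electrophoresis; curves fitted for increases and decreases against DMSO.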

Assay [8] can be described thus: ATG_GATA_CIS: Attagene CIS-FACTORIAL HepG2 Assay for human GATA Binding Protein (AID 2282944). As to conditions: HepG2 GATA cis-element reporter, Attagene multiplex mRNA; actives raise or lower the signal. A digest of the protocol:
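Read-out: fluorescent reporter mRNA fragments resolved by capillary electrophoresis after RT-PCR. Human liver HepG2 cells carried transiently transfected cis-regulated reporter constructs; chemicals incubated 24 h; gain or loss of signal fitted relative to DMSO.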

Assay [9] in a line: ATG_GLI_CIS: Attagene CIS-FACTORIAL HepG2 Assay for human Zinc Finger Protein GLI1 (AID 2282945). The settings on record: HepG2, Attagene cis-factorial reporter mRNA, GLI element; actives raise or lower the signal. In outline: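 Transiently transfected HepG2 cells report endogenous transcription factor activity via cis-element-driven reporter units. After 24 h compound exposure, reporter mRNA was measured by RT-PCR with capillary electrophoresis; bidirectional fitting against DMSO baseline.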

Assay [10] has as its target Bile acid receptor (Homo sapiens) (UniProt Q96RI1). The assay is described as follows: ATG_IR1_CIS: Attagene CIS-FACTORIAL HepG2 Assay for human Nuclear Receptor Subfamily 1 Group H Member 4 (NR1H4), IR1 submotif (AID 2282946). The settings on record: IR1 reporter transcription, actives raise or lower the signal. A digest of the protocol: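 HepG2 cells transiently transfected with multiple cis-promoter-driven reporter units to measure endogenous transcription factor activity; 24 h exposure. Reporter mRNA read by RT-PCR, FAM labelling, HpaI digestion and capillary electrophoresis. Bidirectional fit versus DMSO.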

Assay [11] is described as follows: ATG_GRE_CIS: Attagene CIS-FACTORIAL HepG2 Assay for human Glucocorticoid Response Elements (GRE) (AID 2282947). As to conditions: HepG2 GRE cis-reporter, Attagene multiplex mRNA; actives raise or lower the signal. In outline: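 Transiently transfected HepG2 cells carrying GRE cis-reporter units (endogenous TF activity) dosed 24 h; reporter mRNA quantified by RT-PCR, 6-FAM labelling, HpaI digestion and capillary electrophoresis. Bidirectional fit versus DMSO baseline.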

A short description of assay [12]: ATG_ISRE_CIS: Attagene CIS-FACTORIAL HepG2 Assay for human Interferon Regulatory Factor 1 (IRF1) binding to an Interferon-Stimulated Response Element (ISRE) (AID 2282948). As to conditions: HepG2 ISRE cis-reporter (Attagene), mRNA transcription readout; actives raise or lower the signal. A digest of the protocol: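 Quantitation relies on labelled RT-PCR fragments separated by capillary electrophoresis. Human HepG2 cells bearing cis-promoter reporter constructs were treated 24 h; DMSO served as baseline for bidirectional fitting.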

Assay [13] is described as follows: ATG_M_32_CIS: Attagene CIS-FACTORIAL HepG2 Assay for M32 Transcription Factor (Internal Marker) (AID 2282949).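 Also: background control marker of the multiplexed CIS panel rather than a real target.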 As to conditions: HepG2 Attagene cis-factorial M32 reporter, mRNA; actives raise or lower the signal. In outline:
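Fluorescent capillary electrophoresis peaks of HpaI-digested, FAM-labelled RT-PCR reporter products give the signal. Source: transiently transfected human liver HepG2 cells, 24 h after chemical dosing; bidirectional fitting against DMSO.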

A short description of assay [14]: ATG_M_06_CIS: Attagene CIS-FACTORIAL HepG2 Assay for M06 Transcription Factor (Internal Marker) (AID 2282950). The settings on record: HepG2 Attagene CIS-FACTORIAL M06 internal marker reporter; actives raise or lower the signal. In outline: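 Terse: HepG2, transient MRTU transfection (FuGene 6), 24 h dosing; total RNA, oligo(dT) RT, PCR, FAM label, HpaI cut, capillary electrophoresis; bidirectional fit vs DMSO baseline; background-control endpoint.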

The target in assay [15] is Hypoxia-inducible factor 1-alpha (Homo sapiens) (UniProt Q16665). Briefly: ATG_HIF1a_CIS: Attagene CIS-FACTORIAL HepG2 Assay for human Hypoxia Inducible Factor 1 (HIF1A) (AID 2282951). The settings on record: HepG2 Attagene cis-factorial HIF1a reporter transcription; actives raise or lower the signal. A digest of the protocol:
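Transient MRTU transfection of human HepG2 liver cells, 24 h compound treatment, then total RNA isolation, oligo(dT) reverse transcription, PCR amplification, fluorescent labelling and capillary electrophoresis of reporter fragments. Gain or loss relative to DMSO.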

Assay [16] addresses Hepatocyte nuclear factor 6 (Homo sapiens) (UniProt Q9UBC0). Briefly: ATG_HNF6_CIS: Attagene CIS-FACTORIAL HepG2 Assay for human Hepatocyte Nuclear Factor 6 (HNF6) (AID 2282952). The settings on record: HepG2 Attagene cis-factorial HNF6 reporter transcription; actives raise or lower the signal. In outline: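 HepG2, transient MRTU transfection (cis promoters); 24 h chemical exposure; total RNA → oligo(dT) RT → PCR → 6-FAM labelling → HpaI cut → CE; bidirectional fit vs DMSO.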

In assay [17] the target is Heat shock factor protein 1 (Homo sapiens) (UniProt Q00613). Briefly: ATG_HSE_CIS: Attagene CIS-FACTORIAL HepG2 Assay for human Heat Shock Transcription Factor 1 (HSE) (AID 2282953). The settings on record: HepG2 HSE cis-reporter, Attagene RNA transcription; actives raise or lower the signal. A digest of the protocol:
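Read-out: fluorescence of reporter-specific RT-PCR fragments separated by capillary electrophoresis. HepG2 carrying transfected cis-element reporter units; 24 h dosing; activity fitted in both directions relative to DMSO baseline.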

Assay [18] in a line: ATG_MRE_CIS: Attagene CIS-FACTORIAL HepG2 Assay for human Metal Responsive Element (MRE) (AID 2282954). The settings on record: HepG2 MRE cis-reporter transcription, Attagene multiplex; actives raise or lower the signal. A digest of the protocol: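 HepG2 cells transiently transfected with cis-element-driven reporter units; mRNA measured 24 h after dosing. Reporter transcripts quantified by RT-PCR, FAM labelling, HpaI digestion and capillary electrophoresis; bidirectional fit versus DMSO.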

Assay [19] can be described thus: ATG_ERE_CIS: Attagene CIS-FACTORIAL HepG2 Assay for Estrogen Response Element (ERE) (AID 2282940). The settings on record: HepG2 ERE cis-reporter, Attagene RNA transcript; actives raise or lower the signal. In outline: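 Readout: reporter mRNA induction by RT-PCR, FAM-labelled primer extension, HpaI digestion and capillary electrophoresis, 24 h after dosing transfected HepG2 cells. Endogenous transcription factors act on cis-element-regulated reporters. Gain or loss fitted against DMSO.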

A short description of assay [20]: ATG_PBREM_CIS: Attagene CIS-FACTORIAL HepG2 Assay for human Phenobarbital-responsive Enhancer Module (PBREM) (AID 2282955). As to conditions: HepG2 PBREM cis-reporter, Attagene multiplexed transcription; actives raise or lower the signal. In outline: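 Endogenous transcription factors in human liver HepG2 cells drive a PBREM cis-element reporter, whose transcript level after 24 h treatment is quantified by RT-PCR with capillary electrophoresis; activity fitted in both directions against DMSO.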

Results on three compounds are retold here after PubChem BioAssay (EPA / NIEHS).

SMILES strings stand for the structures. The source made the active and inactive calls. The calls were made as follows: active = hit-call score of the fitted dose curve at least 0.9, where 1 is the maximum; inactive = score below 0.9.

Chain of Hepatocyte nuclear factor 3-beta (Homo sapiens) (Q9Y261 whole entry, looked up): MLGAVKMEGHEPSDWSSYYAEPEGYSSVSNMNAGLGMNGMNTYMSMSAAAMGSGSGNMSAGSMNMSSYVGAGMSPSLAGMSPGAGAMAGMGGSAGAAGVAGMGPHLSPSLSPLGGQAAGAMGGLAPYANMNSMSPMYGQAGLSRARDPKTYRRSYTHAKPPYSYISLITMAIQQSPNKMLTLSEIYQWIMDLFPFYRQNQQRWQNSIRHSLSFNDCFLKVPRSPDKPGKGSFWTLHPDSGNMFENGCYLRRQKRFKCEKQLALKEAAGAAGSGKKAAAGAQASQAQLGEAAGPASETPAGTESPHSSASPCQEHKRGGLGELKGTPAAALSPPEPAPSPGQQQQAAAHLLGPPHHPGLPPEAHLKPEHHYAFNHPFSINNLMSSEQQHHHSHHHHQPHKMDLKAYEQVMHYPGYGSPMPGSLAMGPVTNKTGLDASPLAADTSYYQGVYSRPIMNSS
Chain of Hepatocyte nuclear factor 6 (Homo sapiens) (Q9UBC0 whole entry, looked up): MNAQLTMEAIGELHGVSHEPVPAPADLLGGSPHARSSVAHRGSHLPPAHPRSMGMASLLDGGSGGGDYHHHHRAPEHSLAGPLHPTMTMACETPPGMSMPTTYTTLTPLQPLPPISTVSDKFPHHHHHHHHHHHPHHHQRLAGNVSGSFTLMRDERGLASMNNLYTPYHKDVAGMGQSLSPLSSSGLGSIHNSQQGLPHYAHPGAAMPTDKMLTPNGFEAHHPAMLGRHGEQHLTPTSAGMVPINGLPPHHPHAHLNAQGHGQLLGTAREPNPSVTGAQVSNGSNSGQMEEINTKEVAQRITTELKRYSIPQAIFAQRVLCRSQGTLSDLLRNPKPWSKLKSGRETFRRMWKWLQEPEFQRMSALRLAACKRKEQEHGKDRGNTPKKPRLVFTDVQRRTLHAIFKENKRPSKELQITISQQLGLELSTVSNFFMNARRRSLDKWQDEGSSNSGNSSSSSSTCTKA
Chain of Heat shock factor protein 1 (Homo sapiens) (Q00613 whole entry, looked up, the tested form may be a part): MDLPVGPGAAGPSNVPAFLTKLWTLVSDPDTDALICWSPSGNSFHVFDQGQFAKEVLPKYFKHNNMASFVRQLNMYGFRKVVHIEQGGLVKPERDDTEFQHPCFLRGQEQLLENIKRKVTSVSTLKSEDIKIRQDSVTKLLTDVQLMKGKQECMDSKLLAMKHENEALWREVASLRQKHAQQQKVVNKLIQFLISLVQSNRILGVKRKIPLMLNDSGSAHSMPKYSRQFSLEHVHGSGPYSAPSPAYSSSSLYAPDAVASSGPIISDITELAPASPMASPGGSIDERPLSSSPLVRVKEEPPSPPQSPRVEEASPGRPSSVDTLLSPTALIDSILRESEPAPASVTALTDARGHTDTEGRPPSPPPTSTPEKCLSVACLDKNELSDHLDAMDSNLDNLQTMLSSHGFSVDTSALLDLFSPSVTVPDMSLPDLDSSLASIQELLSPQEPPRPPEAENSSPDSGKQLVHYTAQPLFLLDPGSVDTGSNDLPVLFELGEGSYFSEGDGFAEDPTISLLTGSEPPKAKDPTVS
Chain of Hypoxia-inducible factor 1-alpha (Homo sapiens) (Q16665 whole entry, looked up, the tested form may be a part): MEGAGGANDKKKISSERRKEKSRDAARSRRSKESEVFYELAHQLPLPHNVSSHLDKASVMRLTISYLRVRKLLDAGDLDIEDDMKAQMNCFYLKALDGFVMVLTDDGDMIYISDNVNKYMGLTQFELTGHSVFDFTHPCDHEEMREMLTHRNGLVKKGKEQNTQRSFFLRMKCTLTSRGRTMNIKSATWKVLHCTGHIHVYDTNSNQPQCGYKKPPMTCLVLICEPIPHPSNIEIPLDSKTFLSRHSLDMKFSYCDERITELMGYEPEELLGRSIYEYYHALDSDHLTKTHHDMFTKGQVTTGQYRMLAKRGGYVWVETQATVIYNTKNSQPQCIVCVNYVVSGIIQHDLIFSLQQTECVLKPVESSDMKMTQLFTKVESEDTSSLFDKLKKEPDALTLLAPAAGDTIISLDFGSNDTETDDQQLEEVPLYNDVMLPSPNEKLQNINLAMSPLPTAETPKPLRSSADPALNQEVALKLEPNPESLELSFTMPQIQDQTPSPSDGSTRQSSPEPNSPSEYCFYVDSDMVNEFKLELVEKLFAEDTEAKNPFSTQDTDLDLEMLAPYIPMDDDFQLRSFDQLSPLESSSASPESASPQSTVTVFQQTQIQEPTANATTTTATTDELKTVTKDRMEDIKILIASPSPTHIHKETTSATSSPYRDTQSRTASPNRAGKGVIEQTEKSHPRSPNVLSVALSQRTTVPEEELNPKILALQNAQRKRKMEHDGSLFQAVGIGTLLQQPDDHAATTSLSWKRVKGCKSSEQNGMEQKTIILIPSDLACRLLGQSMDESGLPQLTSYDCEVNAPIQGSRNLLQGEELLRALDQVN
Chain of Bile acid receptor (Homo sapiens) (Q96RI1 whole entry, looked up): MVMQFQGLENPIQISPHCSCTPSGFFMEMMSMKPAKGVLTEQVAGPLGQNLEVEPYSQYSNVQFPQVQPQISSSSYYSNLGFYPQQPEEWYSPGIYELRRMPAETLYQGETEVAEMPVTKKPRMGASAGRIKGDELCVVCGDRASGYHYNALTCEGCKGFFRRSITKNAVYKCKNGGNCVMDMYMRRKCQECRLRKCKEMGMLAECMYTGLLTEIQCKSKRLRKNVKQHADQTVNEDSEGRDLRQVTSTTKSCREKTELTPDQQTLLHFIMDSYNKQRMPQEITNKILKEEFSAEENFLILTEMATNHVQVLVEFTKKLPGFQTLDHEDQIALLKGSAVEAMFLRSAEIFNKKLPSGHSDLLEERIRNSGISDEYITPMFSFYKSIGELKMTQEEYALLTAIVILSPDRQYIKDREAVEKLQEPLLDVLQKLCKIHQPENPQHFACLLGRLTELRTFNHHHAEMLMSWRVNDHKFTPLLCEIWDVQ

On to `COCCOc1cc2cc(C(=O)NC3CCN(C(C)C)CC3)n(CC(=O)Nc3ccc(Cl)cn3)c2cn1`, for which the AC50 in assay [1] was 100 µM (active); in assay [3], 123 µM (active); in [12], 139 µM (active); in [15] it was 26.2 µM (active); in [16] it was 28.6 µM (active); in [18] it was 135 µM (active). Further, the compound was classed as inactive in assay [2], in [4], in assay [5], in assay [6], in assay [7] and in [8]. For the same compound, the result in assay [9], in [10], in assay [11], in assay [13], in assay [14] and in [17] was inactive.

Regarding `CCCCCCCCO`, the result in [1], in assay [2], in [3], in assay [4], in assay [19] and in assay [5] was inactive. In addition, the compound was classed as inactive in assay [6], in assay [7], in assay [8], in assay [9], in [11] and in [12]. Also, the result in assay [13], in assay [14], in assay [15], in [16], in [17] and in [18] was inactive. The outcome in assay [20] was inactive.

Consider `CCCC(=O)OCC`, for which the result in [1], in assay [2], in [3], in assay [4], in [19] and in assay [5] was inactive. Besides, the outcome in assay [6], in [7], in assay [8], in assay [9], in assay [11] and in assay [12] was inactive. Also, the call in [14], in assay [16], in [17], in assay [18] and in assay [20] was inactive. Moreover, in assay [15], the half-maximal activity concentration (AC50) was 0.171 µM (active).
